Test results: the supplement of paper PMC10981050
Where a name gives a salt, the structure may show the parent alone.

Tested on: OCI-AML2
Experiment: cell viability relative to vehicle control; higher = less cytotoxic
Conditions: 10 µM; SRSF2 genotype: wt/wt
In short: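 CRISPR-edited SRSF2 P95 mutant and isogenic wild-type clones of four leukaemia lines were screened against Selleck bioactive, kinase and epigenetic probe libraries, with identity-inconsistent compounds removed. Compounds were acoustically dispensed into 384-well plates at a single 10 µM dose, with 2000 cells in 50 µL medium per well. After 48 h, supernatant was removed and CellTiter-Glo luminescence was read. Viability was expressed as percent of the on-plate DMSO vehicle control, analysed in Genedata Screener.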

Structure (SMILES)	cell viability [%]
CCOC(=O)Nc1ccc(NCc2ccc(F)cc2)cc1N [Retigabine 2HCl]	102
Cn1c(COP(=O)(NCCBr)NCCBr)cnc1[N+](=O)[O-]	40.1
NC(=O)CN1CCCC1=O [Piracetam]	112
CC(C)c1ccc2c(c1O)CC[C@H]1C3=C(CC[C@]21C)C(=O)OC3 [Triptophenolide]	61.7
C#C[C@]1(O)C=C[C@H]2[C@@H]3CCC4=CC(=O)CC[C@@H]4[C@H]3CC[C@@]21CC [Gestodene]	94.8
Cc1cccc(Cc2c[nH]cn2)c1C [Detomidine HCl]	93.1
CCCN1C[C@H](CSC)C[C@@H]2c3cccc4[nH]cc(c34)C[C@H]21 [Pergolide mesylate]	93.1
O=c1ccc2ccc3occc3c2o1 [Isopsoralen]	97
CNCC(O)c1ccc(O)cc1 (stereo not given) [Synephrine (Oxedrine)]	106
CCO[C@H]1O[C@@H]2O[C@@]3(C)CC[C@H]4[C@H](C)CC[C@@H]([C@H]1C)[C@@]24OO3 [Arteether]	52.5
C[C@](O)(COc1ccc(C#N)cc1)C(=O)Nc1ccc(C#N)c(C(F)(F)F)c1	93.4
CCN(CC)CCOC(=O)C(O)(c1ccccc1)c1ccccc1 [Benactyzine hydrochloride]	92.6
C[N+]1(C)CCCC(OC(=O)C(O)(c2ccccc2)c2ccccc2)C1 (stereo not given) [mepenzolate bromide]	105
Cc1ccccc1-n1c(Cn2ncc3c(N)ncnc32)nc2cccc(C)c2c1=O	83.9
C=CC[C@]1(O)CC[C@H]2[C@@H]3CCC4=CC(=O)CCC4=C3C=C[C@@]21C [Altrenogest]	96.9
CN1C2CCC1CC(O)C2 (stereo not given) [Tropine]	108
Cc1ccccc1-n1c(CF)nc2ccc(N)cc2c1=O [Afloqualone]	94.4
CNCC(=O)c1ccc(O)c(O)c1 [Adrenalone HCl]	97.5

Structure (SMILES)	cell viability [%]
CC(=O)O[C@H]1C(=O)[C@@]2(C)[C@H]([C@H](OC(=O)c3ccccc3)[C@]3(O)C[C@H](O)C(C)=C1C3(C)C)[C@]1(OC(C)=O)CO[C@@H]1C[C@@H]2O	97.3
Nc1ncnc2c1ccn2[C@@H]1O[C@H]([C@H](O)c2ccccc2)[C@@H](O)[C@H]1O	88
CN1CCCCC1Cn1cc(C(=O)c2cc([N+](=O)[O-])ccc2I)c2ccccc21 (stereo not given)	65.5
CC(=O)Nc1ccc(Cc2ccc(NC(C)=O)cc2)cc1	113
NC(=O)CN1CC(c2ccccc2)CC1=O (stereo not given) [Phenylpiracetam]	103
CC(C)c1ccc(CO)cc1 [4-Isopropylbenzyl Alcohol]	97.4
O=C(c1ccccc1O)c1[nH]c(Cl)c(Cl)c1-n1c(C(=O)c2ccccc2O)cc(Cl)c1Cl [Marinopyrrole A (Maritoclax)]	11.9
CCN1CCN(C(=O)Cc2ccc(Nc3ncc(F)c(Nc4ccc(C(=O)Nc5ccccc5Cl)cc4)n3)cc2)CC1 [Aurora A Inhibitor I]	4.81
C=C[C@H]1CN2CC[C@H]1C[C@H]2[C@H](O)c1ccnc2ccccc12 [Cinchonidine]	92.1
O=c1ccc2cc(O[C@@H]3O[C@H](CO)[C@@H](O)[C@H](O)[C@H]3O)c(O)cc2o1 [Aesculin (Esculin)]	93.3
C[N+](C)(C)CCCCCCCCCC[N+](C)(C)C [Decamethonium Bromide]	102
CC[C@H]1CN2CC[C@H]1C[C@H]2[C@H](O)c1ccnc2ccc(OC)cc12 [Hydroquinine]	110
O=C(O)CCCCCCCCCO [10-Hydroxydecanoic acid]	92.7
COC1=CC23CCN(C)C(Cc4ccc(OC)c(O)c42)C3=CC1=O (stereo not given) [Sinoacutine]	104
COc1ccc(C(=O)N2CCCC2=O)cc1 [Aniracetam]	106
CC(C)=CCCC(C)(O)C1CCC2(C)C1C(O)CC1C3(C)CCC(OC4OC(CO)C(O)C(O)C4O)C(C)(C)C3CCC12C [(20R)Ginsenoside Rh2]	106
c1cc2c(cc1[C@H]1OC[C@H]3[C@@H]1CO[C@H]3c1ccc3c(c1)OCO3)OCO2 [Asarinin]	89.4
